Assays:
Assay in all cases: log2 ratio of Biotin-Ahx-Ub-VS probe labelling (fragment/DMSO); higher = less target engagement (more negative = stronger competition), active = hit call of the paper (q ≤ 0.05, log2 ratio ≤ -1)
Settings in all cases: compound concentration: 200 uM; treatment time: 3 h
USP16 = USP16 (UniProt Q9Y5T5)
In short: (§1)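 Global-median-normalised Spectronaut label-free quantities were compared by unpaired t-test, and values are average log2 ratios of fragment over vehicle. Only proteins with ≥2 unique peptides were used. HEK293T lysate (495 µg per sample) was treated in triplicate with fragment at 200 µM or vehicle for 3 h and then with Biotin-Ahx-Ub-VS at 0.5 µM final for 1 h. Labelled DUBs were then NeutrAvidin-enriched, digested with LysC and trypsin, and run by diaPASEF LC-MS/MS.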

USP19 = molecular target: T1, USP19 (UniProt O94966)
T1 sequence (whole entry): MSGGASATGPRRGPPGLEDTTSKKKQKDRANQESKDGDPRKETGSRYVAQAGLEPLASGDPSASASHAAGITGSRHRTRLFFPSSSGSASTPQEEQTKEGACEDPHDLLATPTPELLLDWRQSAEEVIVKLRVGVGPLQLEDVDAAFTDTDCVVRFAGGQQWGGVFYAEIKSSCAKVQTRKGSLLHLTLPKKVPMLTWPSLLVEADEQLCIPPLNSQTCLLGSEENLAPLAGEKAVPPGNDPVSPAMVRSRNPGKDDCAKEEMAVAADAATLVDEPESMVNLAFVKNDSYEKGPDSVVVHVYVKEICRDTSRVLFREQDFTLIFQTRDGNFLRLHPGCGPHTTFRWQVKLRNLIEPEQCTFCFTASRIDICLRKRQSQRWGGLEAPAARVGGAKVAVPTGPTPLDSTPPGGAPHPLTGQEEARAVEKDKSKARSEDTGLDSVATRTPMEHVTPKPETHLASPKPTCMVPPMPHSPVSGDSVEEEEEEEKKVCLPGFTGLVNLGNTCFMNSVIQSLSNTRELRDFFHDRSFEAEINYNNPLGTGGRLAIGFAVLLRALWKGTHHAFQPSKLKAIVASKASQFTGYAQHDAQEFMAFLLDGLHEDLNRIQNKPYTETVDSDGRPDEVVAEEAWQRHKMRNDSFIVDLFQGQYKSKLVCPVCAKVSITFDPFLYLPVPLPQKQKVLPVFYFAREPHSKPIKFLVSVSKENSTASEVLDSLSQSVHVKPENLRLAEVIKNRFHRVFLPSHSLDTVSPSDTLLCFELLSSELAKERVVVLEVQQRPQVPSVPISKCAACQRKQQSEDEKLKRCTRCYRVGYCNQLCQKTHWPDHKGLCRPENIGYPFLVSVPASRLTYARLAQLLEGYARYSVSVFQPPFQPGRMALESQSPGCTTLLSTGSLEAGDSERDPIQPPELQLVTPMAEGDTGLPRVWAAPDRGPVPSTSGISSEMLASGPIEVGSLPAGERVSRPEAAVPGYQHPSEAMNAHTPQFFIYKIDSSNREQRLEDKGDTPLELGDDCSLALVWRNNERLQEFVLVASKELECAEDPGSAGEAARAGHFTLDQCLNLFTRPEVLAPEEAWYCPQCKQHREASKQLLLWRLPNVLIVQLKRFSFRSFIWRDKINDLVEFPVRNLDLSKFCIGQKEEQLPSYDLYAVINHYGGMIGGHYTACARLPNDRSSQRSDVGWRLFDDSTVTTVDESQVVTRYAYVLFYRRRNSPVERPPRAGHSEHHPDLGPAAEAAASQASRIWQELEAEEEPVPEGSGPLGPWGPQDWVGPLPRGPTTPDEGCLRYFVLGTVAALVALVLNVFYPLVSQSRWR
In short: as §1

USP24 = USP24 (UniProt Q9UPU5)
USP24, sequence (Q9UPU5 whole entry): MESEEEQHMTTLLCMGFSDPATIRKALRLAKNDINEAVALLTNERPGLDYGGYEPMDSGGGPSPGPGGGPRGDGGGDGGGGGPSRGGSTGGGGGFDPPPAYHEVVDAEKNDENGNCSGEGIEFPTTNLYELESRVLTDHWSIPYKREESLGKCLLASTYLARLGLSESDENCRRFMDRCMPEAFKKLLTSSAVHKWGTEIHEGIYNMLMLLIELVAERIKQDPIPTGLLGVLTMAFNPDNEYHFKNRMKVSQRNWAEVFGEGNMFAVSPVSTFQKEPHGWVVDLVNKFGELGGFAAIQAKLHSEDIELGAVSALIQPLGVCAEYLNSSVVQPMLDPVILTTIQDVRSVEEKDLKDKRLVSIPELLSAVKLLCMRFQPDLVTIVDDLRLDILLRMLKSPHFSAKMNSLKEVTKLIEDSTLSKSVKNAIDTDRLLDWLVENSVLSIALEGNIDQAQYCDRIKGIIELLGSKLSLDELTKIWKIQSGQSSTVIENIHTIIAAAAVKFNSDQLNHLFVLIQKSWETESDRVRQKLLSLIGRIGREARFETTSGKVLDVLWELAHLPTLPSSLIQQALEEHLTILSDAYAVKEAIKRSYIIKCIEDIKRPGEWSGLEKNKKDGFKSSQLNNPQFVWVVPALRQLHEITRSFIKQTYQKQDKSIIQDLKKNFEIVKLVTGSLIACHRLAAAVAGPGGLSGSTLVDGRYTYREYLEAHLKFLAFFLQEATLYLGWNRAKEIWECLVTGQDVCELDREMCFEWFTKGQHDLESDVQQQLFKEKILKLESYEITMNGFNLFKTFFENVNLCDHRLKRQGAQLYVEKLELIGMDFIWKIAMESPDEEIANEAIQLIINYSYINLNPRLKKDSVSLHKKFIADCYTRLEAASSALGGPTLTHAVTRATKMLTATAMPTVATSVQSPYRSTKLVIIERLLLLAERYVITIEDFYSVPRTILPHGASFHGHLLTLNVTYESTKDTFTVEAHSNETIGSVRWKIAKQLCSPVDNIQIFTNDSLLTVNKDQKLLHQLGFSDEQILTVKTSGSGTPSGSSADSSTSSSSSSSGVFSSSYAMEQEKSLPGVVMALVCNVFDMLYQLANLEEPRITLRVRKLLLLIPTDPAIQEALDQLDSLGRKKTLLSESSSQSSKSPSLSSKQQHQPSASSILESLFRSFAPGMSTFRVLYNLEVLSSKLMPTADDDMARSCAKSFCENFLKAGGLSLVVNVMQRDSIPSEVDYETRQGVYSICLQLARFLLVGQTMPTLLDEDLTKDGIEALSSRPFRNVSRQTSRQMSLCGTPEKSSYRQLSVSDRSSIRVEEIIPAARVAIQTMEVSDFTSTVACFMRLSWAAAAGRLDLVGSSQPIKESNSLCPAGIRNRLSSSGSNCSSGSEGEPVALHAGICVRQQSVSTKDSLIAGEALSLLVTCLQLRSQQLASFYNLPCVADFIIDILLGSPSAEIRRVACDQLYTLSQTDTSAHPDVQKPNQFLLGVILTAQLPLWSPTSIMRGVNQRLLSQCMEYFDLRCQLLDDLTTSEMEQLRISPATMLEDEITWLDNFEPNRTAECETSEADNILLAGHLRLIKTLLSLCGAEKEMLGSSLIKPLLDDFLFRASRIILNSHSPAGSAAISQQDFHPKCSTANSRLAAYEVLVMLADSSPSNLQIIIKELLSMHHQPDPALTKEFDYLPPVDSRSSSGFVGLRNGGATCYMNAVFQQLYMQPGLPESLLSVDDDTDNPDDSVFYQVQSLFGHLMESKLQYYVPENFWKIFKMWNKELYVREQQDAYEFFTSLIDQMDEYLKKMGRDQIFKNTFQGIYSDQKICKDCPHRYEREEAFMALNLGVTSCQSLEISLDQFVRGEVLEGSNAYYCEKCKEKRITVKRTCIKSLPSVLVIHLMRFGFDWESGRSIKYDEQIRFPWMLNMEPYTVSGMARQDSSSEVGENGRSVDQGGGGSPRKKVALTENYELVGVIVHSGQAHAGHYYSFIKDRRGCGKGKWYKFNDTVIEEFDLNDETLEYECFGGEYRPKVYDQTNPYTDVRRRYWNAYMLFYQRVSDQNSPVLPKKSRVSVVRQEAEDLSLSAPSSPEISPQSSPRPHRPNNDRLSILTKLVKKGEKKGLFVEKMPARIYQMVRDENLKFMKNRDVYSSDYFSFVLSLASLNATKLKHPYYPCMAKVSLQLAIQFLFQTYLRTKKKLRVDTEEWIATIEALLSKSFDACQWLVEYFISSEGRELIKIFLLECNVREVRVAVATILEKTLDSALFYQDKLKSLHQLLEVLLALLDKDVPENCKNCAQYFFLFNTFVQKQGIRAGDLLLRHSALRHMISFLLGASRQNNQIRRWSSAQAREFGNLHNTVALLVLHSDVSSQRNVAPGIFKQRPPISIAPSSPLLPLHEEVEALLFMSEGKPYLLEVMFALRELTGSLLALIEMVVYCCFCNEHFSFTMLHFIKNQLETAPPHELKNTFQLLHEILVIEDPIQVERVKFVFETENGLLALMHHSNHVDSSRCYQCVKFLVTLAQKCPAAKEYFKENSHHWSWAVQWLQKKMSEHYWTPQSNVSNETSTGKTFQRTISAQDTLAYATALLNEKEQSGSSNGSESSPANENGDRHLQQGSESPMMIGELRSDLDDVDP
In short: as §1

USP25 = molecular target: T2, USP25 (UniProt Q9UHP3)
T2 sequence (whole entry): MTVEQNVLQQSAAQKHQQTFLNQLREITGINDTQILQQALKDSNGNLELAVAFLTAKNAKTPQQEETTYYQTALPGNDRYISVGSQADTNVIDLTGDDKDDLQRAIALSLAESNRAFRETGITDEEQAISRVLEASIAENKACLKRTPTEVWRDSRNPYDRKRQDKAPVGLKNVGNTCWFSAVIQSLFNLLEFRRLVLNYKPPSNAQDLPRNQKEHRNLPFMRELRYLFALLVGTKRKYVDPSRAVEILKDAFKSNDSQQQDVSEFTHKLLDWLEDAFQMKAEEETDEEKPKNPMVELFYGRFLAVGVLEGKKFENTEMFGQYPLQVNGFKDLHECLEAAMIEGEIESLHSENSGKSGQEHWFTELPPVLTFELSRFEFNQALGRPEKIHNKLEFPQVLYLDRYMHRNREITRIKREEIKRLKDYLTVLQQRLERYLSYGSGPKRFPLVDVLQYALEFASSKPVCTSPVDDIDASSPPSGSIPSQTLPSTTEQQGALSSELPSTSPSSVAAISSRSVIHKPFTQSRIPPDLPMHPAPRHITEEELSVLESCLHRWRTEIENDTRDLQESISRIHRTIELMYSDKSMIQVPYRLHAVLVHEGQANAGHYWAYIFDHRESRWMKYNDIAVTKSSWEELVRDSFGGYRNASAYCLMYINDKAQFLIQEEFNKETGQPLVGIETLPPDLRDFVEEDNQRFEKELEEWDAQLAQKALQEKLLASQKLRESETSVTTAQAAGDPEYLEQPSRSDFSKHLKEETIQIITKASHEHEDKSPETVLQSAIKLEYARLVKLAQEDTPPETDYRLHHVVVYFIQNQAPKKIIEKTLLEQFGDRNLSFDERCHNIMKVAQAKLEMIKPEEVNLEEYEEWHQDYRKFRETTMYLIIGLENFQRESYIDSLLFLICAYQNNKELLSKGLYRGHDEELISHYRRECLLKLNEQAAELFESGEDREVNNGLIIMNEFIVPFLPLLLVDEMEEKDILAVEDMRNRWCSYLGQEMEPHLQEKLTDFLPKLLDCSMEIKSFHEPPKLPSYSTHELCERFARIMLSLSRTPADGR
In short: as §1

USP28 = molecular target: T3, USP28 (UniProt Q96RU2)
T3 sequence (whole entry): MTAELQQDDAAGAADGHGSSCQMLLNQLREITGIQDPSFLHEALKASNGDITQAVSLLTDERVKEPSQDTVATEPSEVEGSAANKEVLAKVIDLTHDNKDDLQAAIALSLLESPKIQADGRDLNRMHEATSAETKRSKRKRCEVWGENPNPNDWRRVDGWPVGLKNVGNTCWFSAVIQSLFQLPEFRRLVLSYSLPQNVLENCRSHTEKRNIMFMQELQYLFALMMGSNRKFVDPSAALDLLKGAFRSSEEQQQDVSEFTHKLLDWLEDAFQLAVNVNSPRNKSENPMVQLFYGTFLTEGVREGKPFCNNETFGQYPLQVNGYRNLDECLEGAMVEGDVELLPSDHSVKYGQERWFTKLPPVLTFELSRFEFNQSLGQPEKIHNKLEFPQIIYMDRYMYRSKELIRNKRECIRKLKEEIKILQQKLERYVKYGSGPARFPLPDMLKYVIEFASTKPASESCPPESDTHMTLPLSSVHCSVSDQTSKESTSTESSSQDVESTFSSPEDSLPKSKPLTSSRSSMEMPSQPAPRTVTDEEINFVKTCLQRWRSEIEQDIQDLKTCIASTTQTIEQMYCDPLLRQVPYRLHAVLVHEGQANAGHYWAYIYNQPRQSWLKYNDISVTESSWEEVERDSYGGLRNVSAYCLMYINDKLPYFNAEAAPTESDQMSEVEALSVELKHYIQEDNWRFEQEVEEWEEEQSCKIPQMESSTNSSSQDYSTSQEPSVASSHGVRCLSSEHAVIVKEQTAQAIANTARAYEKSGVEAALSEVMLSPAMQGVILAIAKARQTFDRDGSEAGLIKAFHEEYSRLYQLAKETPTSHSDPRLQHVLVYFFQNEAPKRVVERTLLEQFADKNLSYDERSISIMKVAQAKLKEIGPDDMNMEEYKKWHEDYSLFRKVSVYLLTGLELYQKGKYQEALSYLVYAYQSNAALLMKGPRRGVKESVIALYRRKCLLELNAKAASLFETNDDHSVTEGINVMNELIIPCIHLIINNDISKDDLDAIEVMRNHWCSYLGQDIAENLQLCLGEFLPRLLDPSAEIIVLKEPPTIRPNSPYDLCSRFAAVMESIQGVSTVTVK
In short: as §1

Measured: log2 ratio of Biotin-Ahx-Ub-VS probe labelling

USP16, sequence (Q9Y5T5 whole entry, looked up, the tested form may be a part): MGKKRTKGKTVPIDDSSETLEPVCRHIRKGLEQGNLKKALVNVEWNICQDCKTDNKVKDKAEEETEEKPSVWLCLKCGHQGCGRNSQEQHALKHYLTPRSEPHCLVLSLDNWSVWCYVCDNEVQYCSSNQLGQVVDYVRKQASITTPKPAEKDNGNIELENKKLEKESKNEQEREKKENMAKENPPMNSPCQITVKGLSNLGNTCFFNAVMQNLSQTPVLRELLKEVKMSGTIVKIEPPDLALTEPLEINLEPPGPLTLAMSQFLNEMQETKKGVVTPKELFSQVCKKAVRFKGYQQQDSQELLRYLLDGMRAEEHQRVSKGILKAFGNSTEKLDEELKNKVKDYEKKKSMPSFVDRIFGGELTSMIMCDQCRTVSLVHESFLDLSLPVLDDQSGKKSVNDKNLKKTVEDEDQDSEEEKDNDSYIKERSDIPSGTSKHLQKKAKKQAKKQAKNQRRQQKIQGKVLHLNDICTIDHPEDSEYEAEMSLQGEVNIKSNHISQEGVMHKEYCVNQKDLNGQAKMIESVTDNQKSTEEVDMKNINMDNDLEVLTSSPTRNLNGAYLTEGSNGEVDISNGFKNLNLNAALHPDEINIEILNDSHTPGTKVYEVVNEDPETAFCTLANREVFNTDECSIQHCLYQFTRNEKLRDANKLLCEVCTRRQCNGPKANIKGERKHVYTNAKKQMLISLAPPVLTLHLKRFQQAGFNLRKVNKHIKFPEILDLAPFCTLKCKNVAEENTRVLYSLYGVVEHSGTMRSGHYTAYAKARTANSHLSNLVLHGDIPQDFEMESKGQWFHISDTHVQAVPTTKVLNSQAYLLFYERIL

COc1ccc(C2CCCN2C(=O)CCl)c(OC)c1 (stereo not given)
inactive: USP16 -0.285 | USP19 -0.593 | USP24 -0.807 | USP25 -0.175 | USP28 -0.41
